CHT PAM – CHT positive allosteric modulators, primary screen, cell-based, membrane potential dye, choline EC20; CHT-expressing cells; hits give high values; LV-AA mutant CHT in HEK293 cells; B-score at 10 µM; actives 0.49% (n = 310,000);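 active means initial fluorescence not abnormally high and integrated response B-score, plate-corrected, over 3 SD above library mean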
Target sequence (Q9GZV3 whole entry, looked up): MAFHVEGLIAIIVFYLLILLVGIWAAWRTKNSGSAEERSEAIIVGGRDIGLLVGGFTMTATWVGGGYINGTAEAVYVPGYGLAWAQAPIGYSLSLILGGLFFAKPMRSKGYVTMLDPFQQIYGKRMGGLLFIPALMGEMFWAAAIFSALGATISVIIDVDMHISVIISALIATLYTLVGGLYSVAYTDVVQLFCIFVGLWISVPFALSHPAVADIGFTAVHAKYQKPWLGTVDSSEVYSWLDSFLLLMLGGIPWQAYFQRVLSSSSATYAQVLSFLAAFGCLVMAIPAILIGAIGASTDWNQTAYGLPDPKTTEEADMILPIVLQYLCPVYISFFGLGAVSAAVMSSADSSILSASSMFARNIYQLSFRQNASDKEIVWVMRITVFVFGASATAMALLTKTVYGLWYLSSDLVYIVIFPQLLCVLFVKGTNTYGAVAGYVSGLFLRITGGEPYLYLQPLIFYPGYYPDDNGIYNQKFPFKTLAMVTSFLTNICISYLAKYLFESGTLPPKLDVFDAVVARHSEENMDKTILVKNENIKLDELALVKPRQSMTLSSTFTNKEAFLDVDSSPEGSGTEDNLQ
GPR7 antagonist – GPR7 receptor antagonists, primary screen, cell-based, fluorescence, single concentration. Neuropeptides B/W receptor type 1 (Homo sapiens), P48145. GPR7-expressing cells, fluorescence antagonist assay. inhibition, % at 4.4 µM. actives 1.1% (n = 290,000). AID 1861, 2009; in the data active means inhibition above about 16%, passing the limit was not always enough;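 further: cells stimulated with the agonist NPW; 0% = agonist with vehicle and 100% = vehicle without agonist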
TMEM16A inh – TMEM16A chloride channel inhibitors, primary screen, cell-based, HTS; Anoctamin-1 (Mus musculus), Q8BHY3; HEK293 TMEM16A/YFP iodide influx fluorescence, ionomycin; normalized B-score (activity score, 25-100; higher = stronger inhibition) at 10 µM; actives 1.2% (n = 310,000); AID 588511, 2011;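 active means ratio plate-corrected score three or more library SD toward inhibition, starting fluorescence score within five deviations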;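 further: score derived from kinetic fluorescence span divided by baseline fluorescence per well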
CHT inh – inhibitors of human choline transporter CHT. High affinity choline transporter 1 (Homo sapiens), Q9GZV3. CHT-expressing cells, membrane potential dye, choline response; hits give low values. B-score at 10 µM. actives 0.86% (n = 310,000). AID 488975, 2010;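 active means B-score over 3 SD under the library average, and starting fluorescence ratio not unusually high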;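 further: choline stimulus applied at its EC90 after an EC20 pre-addition; B-score computed on integrated fluorescence ratio after choline addition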
Kir21 block – inhibitors of mouse Kir2.1 inward-rectifier potassium channel; AID 1672, 2009; HEK293-Kir2.1, FluxOR thallium flux fluorescence; hits give low values; B-score at 10 µM; actives 0.85% (n = 310,000);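 active means fluorescence ratio B-score at or below minus 3 SD of library scores, with starting-brightness B-score within 2 SD, cut at about -4.2 in these data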;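 further: channel flux triggered by added potassium and thallium sulfate stimulus; B-score of peak minus minimum fluorescence over baseline after thallium stimulus; more negative B-score means stronger Kir2.1 block with less thallium influx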
TMEM16A act – TMEM16A chloride channel activators or potentiators, primary screen, cell-based, HTS; Anoctamin-1 (Mus musculus), Q8BHY3; HEK293 TMEM16A/YFP-H148Q/I152L, iodide quench fluorescence; hits give low values; B-score at 10 µM; actives 0.3% (n = 340,000); AID 623877, 2012;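 active means fluorescence-ratio B-score plate-corrected deviation score at least 3 library SD below zero, with starting fluorescence score within 5 deviations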;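 further: channel opened by trigger with iodide after compound preincubation; score built on the fluorescence ratio of max minus min over baseline; more negative score means more quench and so TMEM16A activation or potentiation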
TMEM16A reconf – TMEM16A chloride channel inhibitors, confirmation, cell-based, re-confirmation; shares compounds with TMEM16A inh; HEK293 TMEM16A/YFP-H148Q, iodide quench fluorescence; ionomycin added to raise cell calcium; inhibition, % at 10 µM; actives 39% (n = 2,300); AID 652189, 2013;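 active means mean duplicate percent inhibition, scaled so buffer wells are 0 and the reference blocker 100, over three buffer SD above buffer mean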
TMEM16A Ca cntr – calcium mobilization in TMEM16A/YFP HEK293 cells, confirmation, counter-screen for TMEM16A inhibitor project; Fluo4 calcium mobilization; calcium response (% of ionomycin), % at 10 µM; actives 2% (n = 2,300); shares compounds with TMEM16A inh;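 active means duplicate-averaged calcium signal over 20% of the ionomycin maximum, relative to buffer baseline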;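 further: each well's signal is peak minus trough fluorescence divided by its pre-addition baseline; 0% = buffer wells and 100% = ionomycin wells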
Parental YFP cnt – iodide YFP quench changes in parental YFP-HEK293, counter-screen for TMEM16A inhibitor project, cell-based. 2,300 tested, under 10 active. YFP ratio F(max-min)/F0 at 10 µM. shares compounds with TMEM16A inh. ionomycin;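 active means yellow fluorescent protein signal ratio exceeding the buffer control mean by over 5 SD of those controls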;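 further: ratio is mean of duplicate wells from kinetic YFP trace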
ClC-1 rat inh – ClC-1 chloride channel inhibition, selectivity assay for TMEM16A inhibitor project, cell-based, voltage-dependent ClC-1 | shares compounds with TMEM16A inh | CHO ClC-1-YFP, iodide influx fluorescence quench; iodide control reads 0, buffer control 100 | ratio percent, % at 10 µM | 2,300 tested, under 10 active;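 active means duplicate-mean ratio percent above the mean of iodide-only control wells, which defines zero, plus 5 of their SD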;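 further: higher percent means stronger block of ClC-1 iodide influx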
The depositor's hits bear a star. This is a sample that favours compounds with a hit; in the whole collection about 3.7% have one here.

For O=C(COC(=O)c1cc(Cl)ccc1O)Nc1cc(C(F)(F)F)ccc1N1CCOCC1 the results were TMEM16A act inactive.
Screening O=C(CCc1nc2ccccc2[nH]1)Nc1ccc(F)cc1 returned CHT PAM inactive, GPR7 antagonist -12.6, TMEM16A inh 25*, CHT inh inactive, Kir21 block -1.69, TMEM16A act inactive, TMEM16A reconf inactive, TMEM16A Ca cntr inactive, Parental YFP cnt -1.09 and ClC-1 rat inh -3.5.
Screening C=CCSc1nc(N)c2c3c(sc2n1)CN(C)CC3 returned CHT PAM inactive, GPR7 antagonist -6.8, TMEM16A inh inactive, CHT inh inactive and Kir21 block 1.16.
Clc1ccc(CCNc2ncnc3nc[nH]c23)cc1 was read as CHT PAM inactive, GPR7 antagonist -4.3, TMEM16A inh 100*, CHT inh inactive, TMEM16A act inactive, TMEM16A reconf 36.0%*, TMEM16A Ca cntr inactive, Parental YFP cnt -1.16 and ClC-1 rat inh -12.0.
For CC(=O)Nc1ccc(S(=O)(=O)Nc2cccc(-c3nc4ccccc4o3)c2)cc1 the results were CHT PAM inactive, GPR7 antagonist -0.5, TMEM16A inh 100*, CHT inh inactive, Kir21 block 0.65, TMEM16A act inactive, TMEM16A reconf inactive, TMEM16A Ca cntr inactive, Parental YFP cnt -0.963 and ClC-1 rat inh -11.0.
For Cc1sc(NC(=O)CSc2nnc(COc3ccccc3)n2C)c(C#N)c1C the results were CHT PAM inactive, GPR7 antagonist -10.7, TMEM16A inh inactive, CHT inh inactive, Kir21 block -0.77 and TMEM16A act inactive.
`COc1ccccc1N1CCN(Cc2ccco2)CC1` gave CHT PAM inactive, GPR7 antagonist -5.0, TMEM16A inh 25*, CHT inh inactive, Kir21 block -1.33, TMEM16A act inactive, TMEM16A reconf inactive, TMEM16A Ca cntr inactive, Parental YFP cnt -1.01 and ClC-1 rat inh -3.5.
For N#CCCN(C(=O)CN1CCN(S(=O)(=O)c2ccc(Cl)s2)CC1)c1ccc(F)cc1 the results were TMEM16A act inactive.
Screening Cc1ccc(-n2nc3c(c2NC(=O)c2ccc(F)c(F)c2)CS(=O)(=O)C3)cc1 returned CHT PAM inactive, GPR7 antagonist 14.0, TMEM16A inh inactive, CHT inh inactive, Kir21 block 0.06 and TMEM16A act inactive.
Screening CN1CCN(C(=O)NC2CCCN2S(=O)(=O)c2ccc(Cl)cc2)CC1 (stereo unspecified) returned CHT PAM inactive, GPR7 antagonist 4.0, TMEM16A inh inactive, CHT inh inactive, Kir21 block 0.96, TMEM16A act inactive, TMEM16A reconf inactive, TMEM16A Ca cntr inactive, Parental YFP cnt -1.04 and ClC-1 rat inh -1.5.
`CCOP(=O)(c1ccc(N(C)C)cc1)C(O)c1ccccc1OC` (stereo unspecified) gave CHT PAM inactive, GPR7 antagonist 10.0, TMEM16A inh 100*, CHT inh inactive, Kir21 block -0.07, TMEM16A act inactive, TMEM16A reconf inactive, TMEM16A Ca cntr inactive, Parental YFP cnt -1.16 and ClC-1 rat inh -11.5.
For CCCCOc1nc2ccccc2nc1NS(=O)(=O)c1ccc(F)cc1 the results were CHT PAM inactive, GPR7 antagonist -7.0, TMEM16A inh 25*, CHT inh inactive, Kir21 block -1.83, TMEM16A act inactive, TMEM16A reconf inactive, TMEM16A Ca cntr inactive, Parental YFP cnt -0.987 and ClC-1 rat inh -11.0.
`Nc1c(C(=O)c2ccccc2)sc2nsc(SCCN3CCCC3)c12` gave CHT PAM inactive, GPR7 antagonist 0.4, TMEM16A inh inactive, CHT inh inactive, Kir21 block -3.48, TMEM16A act inactive, TMEM16A reconf inactive, TMEM16A Ca cntr inactive, Parental YFP cnt -0.963 and ClC-1 rat inh -12.0.
Screening O=S(=O)(Nc1nc2ccccc2nc1N1CCN(c2ccccc2)CC1)c1ccc(F)cc1 returned CHT PAM inactive, GPR7 antagonist -9.2, TMEM16A inh inactive, CHT inh inactive, Kir21 block -0.3, TMEM16A act inactive, TMEM16A reconf 31.5%*, TMEM16A Ca cntr inactive, Parental YFP cnt -0.856 and ClC-1 rat inh -14.5.
Screening Cc1cccc(S(=O)(=O)NCCc2ccccc2)c1 returned CHT PAM inactive, GPR7 antagonist 0.0, TMEM16A inh inactive, CHT inh inactive, Kir21 block 1.74 and TMEM16A act inactive.
COc1ccc([C@H]2CC(=O)C=C(/C=C/c3ccccc3)C2)cc1OC was read as TMEM16A act inactive.
Screening CNc1nc(SCc2ccccc2Cl)nc2c1CCCC2 returned CHT PAM inactive, GPR7 antagonist -15.9, TMEM16A inh 100*, CHT inh inactive, Kir21 block 3.55, TMEM16A act inactive, TMEM16A reconf 56.0%*, TMEM16A Ca cntr inactive, Parental YFP cnt -1.09 and ClC-1 rat inh -0.5.
`COCCOC(=O)c1c(NC(=O)COC(=O)Cc2cccc(OC)c2)sc(C(N)=O)c1C` gave CHT PAM inactive, GPR7 antagonist -16.8, TMEM16A inh inactive, CHT inh inactive, Kir21 block -0.2 and TMEM16A act inactive.
`Cc1ccc(NC(=O)COC(=O)CNC(=O)c2ccc(C)s2)cc1` gave CHT PAM inactive, GPR7 antagonist -2.4, TMEM16A inh inactive, CHT inh inactive, Kir21 block 0.36 and TMEM16A act inactive.

Screening results from PubChem BioAssay.
